High-throughput results from PubChem BioAssay.
TRPM1 prom inh: inhibitors of MITF-dependent TRPM1 promoter reporter, primary screen, cell-based, SK-MEL-5, single point, luciferase; SK-MEL-5 TRPM1 promoter luciferase, 24 h; inhibition, % at 12.5 µM; 330,000 tested, 0.83% active; AID 488899, 2010;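 active = mean inhibition across replicates of 60% or more, whatever share of single replicates reaches that level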
CHOP inh: inhibitors of CHOP promoter induction, primary screen, cell-based, unfolded protein response, luciferase reporter | CHO-K1 CHOP-promoter luciferase, tunicamycin-induced, 15-18 h | inhibition, % at 10 µM | 220,000 tested, 3.8% active | AID 2732, 2010;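 active = compounds that reduced the stress-induced luciferase reporter signal by more than about 70% of percent inhibition, limit read from the data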;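 note: 0% = tunicamycin plus vehicle and 100% = wells without tunicamycin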
CF NFkB inh: inhibitors of PAF-induced NF-kB signaling, primary screen, cell-based, GFP fluorescence, uHTS | KKLEB NF-kB-GFP reporter, GFP fluorescence overnight | AID 588850, 2011 | inhibition, % at 5 µM | 360,000 tested, 0.86% active;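 active = at least 50% inhibition at 5 µM, scaled per plate between neutral and stimulator controls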;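 note: PAF is a Pseudomonas aeruginosa culture filtrate used as stimulus; plate controls were PAF-stimulated DMSO wells for no effect and unstimulated DMSO wells for full effect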
KKLEB tox: cytotoxicity in KKLEB CF airway cells, primary screen, cytotoxicity control for CF NF-kB inhibitor project, cell-based, uHTS, fluorescence assay plates; activity change (cytotoxicity), % at 5 µM; KKLEB CF airway cells viability, ATPlite luminescence, overnight; hits give low values; cells stimulated with P. aeruginosa culture filtrate; 360,000 tested, 0.36% active;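 active = corrected activity change at or below -50% at 5 µM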
HIF-2a block: HIF-2a reporter inhibitors, primary screen, luminescence, 786-0 RCC cells; 786-0 RCC cells HIF-2a reporter, luciferase luminescence, overnight; inhibition, % at 18.8 µM; 360,000 tested, 0.72% active;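 active = inhibition of the luminescence signal of 40% or more relative to plate controls, in a single-dose primary screen at 18.75 µM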
Peg3 promoter: Peg3 promoter-driven luciferase inhibitors, primary screen, cell-based, HeLa, luciferase luminescence; HeLa PEG-Prom luciferase reporter, overnight; inhibition, % at 20 µM; 360,000 tested, 1.7% active; AID 588405, 2011;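 active = inhibition of at least 50% at 20 µM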
Starred values were filed as active, the others as inactive; . = no result shown. Sampled rows, rich in hits. Any-hit rate of the full collection: about 4.3%.

SMILES | TRPM1 prom inh | CHOP inh | CF NFkB inh | KKLEB tox | HIF-2a block | Peg3 promoter
O=C(O)CN1C(=O)/C(=C\c2cc([N+](=O)[O-])ccc2OCc2ccccc2Cl)SC1=S | -3 | . | 11 | 2 | 1 | -3
O=C1CC(c2ccccc2)CC(O)=C1C=NCCN1CCNCC1 (stereo unspecified) | 5 | 95* | 3 | -4 | 10 | 14
Cc1cc(C)c(C(=O)c2ccc(C(=O)N(C(C)C)C(C)C)cc2)c(C)c1 | 3 | 94* | 10 | -8 | 9 | 0
Cc1c(C(=O)Nc2ccccc2)cn2c(nc3ccccc32)c1C#N | 2 | 19 | -15 | -6 | 6 | 5
COc1cc(/C=N/NC(=O)Cc2csc(C)n2)ccc1OCC(C)C | -4 | -1 | 6 | 4 | 6 | 5
O=C(O)c1ccc(Oc2nc3ccccc3s2)cc1 | -70 | . | -17 | 10 | -127 | 84*
CC(NC(=O)COc1ccc(Br)cc1)C1CCCO1 (stereo unspecified) | -6 | . | 4 | 8 | 1 | 4
COc1ccc(C(=O)N2CCC(C)(C(=O)NS(=O)(=O)C3CC3)C2)c(OC)c1 (stereo unspecified) | . | . | -6 | -1 | 10 | 3
CCC(=O)OCC(=O)N=c1sccn1Cc1ccccc1Cl | 10 | . | 18 | -20 | 17 | 14
COCC(=O)OC1CCn2c1nc1c2C(=O)C(C)=C(NC(C)=O)C1=O (stereo unspecified) | 86* | . | 91* | -68* | 24 | 85*
Cc1ccc(C)c(C(O)c2ncc(-c3ccc(F)cc3)[nH]2)c1 (stereo unspecified) | . | . | 6 | -1 | -1 | 0
CCN(CC)S(=O)(=O)c1ccc(N/N=C(\C)c2ccc3c(c2)OCO3)c([N+](=O)[O-])c1 | 15 | 92* | 19 | -16 | -1 | 13
Cc1sc(-n2c(C)cc(/C=C3\SC(=S)NC3=O)c2C)c(C#N)c1C | 14 | 37 | -22 | -20 | -127 | 75*
CCOc1nc(N2CCCCC2)nc(-n2cc(-c3ccccc3)nn2)n1 | -4 | 41 | -4 | 1 | 16 | 12
Cc1ccc(C(NC(=O)C(C)C)c2cc([N+](=O)[O-])c3cccnc3c2O)cc1 (stereo unspecified) | 39 | 3 | 14 | 3 | 3 | 38
Cc1cccc2c(N)c3c(nc12)CCCC3 (tested in a mixture with another compound) | 4 | -2 | -67 | 27 | 15 | 12
Cc1ccccc1OCC(=O)Nc1ccccc1N1CCCCC1 | -10 | 89* | 13 | -7 | 24 | 35
CC1(C)Cc2c(cnn2-c2ccccc2)-c2c1c1ccccc1n2CC(O)CBr (stereo unspecified) | -1 | 95* | -5 | 11 | 20 | 11
CCOc1ccc(OCCSc2nnnn2C2CCCCC2)cc1 | -6 | 80* | -7 | -11 | -49 | -4
COc1cc(CNC(C)C23CC4CC(CC(C4)C2)C3)ccc1OCC(=O)NC(C)(C)C (stereo unspecified) | 7 | . | 10 | -8 | 25 | 72*
Cc1cccc(C)c1NC(=O)CSc1nc(-c2ccco2)cc(C(F)(F)F)n1 | 7 | 85* | 14 | -3 | 12 | 23
CC(=O)Nc1ccc2nc(-c3ccccc3)cn2c1 | -6 | 11 | -18 | -10 | -107 | -169
COc1cc(-c2coc3c(C(=O)NCc4ccc(OC)c(OC)c4)cccc23)ccc1O | . | . | 4 | -32 | -160 | 51*
